Results published in PubChem BioAssay AID1851 (National Center for Advancing Translational Sciences (NCATS), 2009).
About 5,800 (36%) of roughly 16,000 compounds were called active. About 23% were inconclusive and are not listed. Calls come from the whole dose curve; as a rule, active = well fitted curve in the direction sought with a large enough effect; inconclusive = small, poorly fitted or top-dose-only effect, or effect the other way; inactive = no such curve, though single readings can be large or run the other way. Some of the results follow.

biological target: Cytochrome P450 2C19 (Homo sapiens) (UniProt P33261); assay: Cytochrome panel assay with activity outcomes; conditions: recombinant CYP, pro-luciferin dealkylation, luminescence, p450-cyp2c19; series mostly up to 57.1 µM
Sequence (P33261 whole entry, looked up): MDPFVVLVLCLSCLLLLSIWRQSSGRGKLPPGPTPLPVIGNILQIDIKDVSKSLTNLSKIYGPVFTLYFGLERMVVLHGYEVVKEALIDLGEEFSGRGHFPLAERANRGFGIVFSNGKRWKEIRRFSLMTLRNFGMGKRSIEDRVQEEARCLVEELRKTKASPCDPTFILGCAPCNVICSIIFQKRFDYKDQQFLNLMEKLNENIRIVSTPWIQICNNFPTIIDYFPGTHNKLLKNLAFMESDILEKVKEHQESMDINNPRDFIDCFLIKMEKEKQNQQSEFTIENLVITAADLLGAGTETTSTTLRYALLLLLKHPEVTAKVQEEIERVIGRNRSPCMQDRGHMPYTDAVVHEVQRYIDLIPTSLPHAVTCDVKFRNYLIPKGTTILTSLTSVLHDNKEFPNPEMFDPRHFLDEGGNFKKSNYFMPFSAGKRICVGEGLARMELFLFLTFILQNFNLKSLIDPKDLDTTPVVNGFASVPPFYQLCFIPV
% is set by controls: 0 for no effect and ±100 for the full control effect.

AC50, inactive:
COc1ccc(Oc2ncc3nc(-c4ccc(Cl)cc4)c(=O)n(C)c3n2)cc1, CCNc1ncc2nc(-c3ccccc3)c(=O)n(Cc3cccs3)c2n1, O=C(Nc1cc(C(=O)Nc2ccc(S(=O)(=O)O)cc2S(=O)(=O)O)cc(C(=O)Nc2ccc(S(=O)(=O)O)cc2S(=O)(=O)O)c1)Nc1cc(C(=O)Nc2ccc(S(=O)(=O)O)cc2S(=O)(=O)O)cc(C(=O)Nc2ccc(S(=O)(=O)O)cc2S(=O)(=O)O)c1, COc1cccc(Cn2c(=O)c(-c3ccccc3)nc3cnc(N(C)C)nc32)c1, O=C(O)c1ccccc1OP(=O)(O)O, COc1ncc2nc(-c3ccccc3)c(=O)n(-c3ccccc3)c2n1, Cn1c(=O)c2[nH]c(C3CCCC3)nc2n(C)c1=O, COc1ccc(C(=O)N2CCC[C@@]3(CCN(Cc4ccccc4)C3)C2)cc1, C[C@H](N)CCCC(C)(C)O, Cc1cccc(C)c1NC(=O)N1CCC(N2CCCCC2)CC1, N#CCCn1c(=O)c(CCc2ccccc2)nc2cnc(Nc3ccccc3)nc21, CCNc1ncc2nc(C)c(=O)n(Cc3cccs3)c2n1, Cc1cccc(CNc2ncnc3ccc(-c4cccc(C#N)c4)cc23)c1, Cc1cnc(CNc2nc(-c3ccccc3Cl)nc3ccccc23)cn1, c1ccn(-c2ccc(N3CCOCC3)cc2)c1, COc1ccc(/C=C(/C#N)C(=O)NC2CCCCC2)cc1Br, Cn1cc(-c2nc3cnc(N4CCOCC4)nc3n(CCC#N)c2=O)c2ccccc21, CCCCN1CCC(COC(=O)c2cc(Cl)c(N)c3c2OCCO3)CC1, COCCn1c(=O)c(-c2cn(C)c3ccccc23)nc2cnc(N3CCNCC3)nc21, COc1ccc2cc3cc(C(=O)NCc4ccccn4)oc3nc2c1, COc1cc(-c2ccc(=O)[nH]n2)ccc1OC(F)F, COc1cccc(/C=c2/s/c(=C(\C#N)C(=O)N3CCOCC3)n(-c3ccccc3)c2=O)c1, Cc1cc(N)c2ccccc2[n+]1CCCCCCCCCC[n+]1c(C)cc(N)c2ccccc21, N#Cc1cccc(NC(=O)N2CCC3(CC2)CCN(C(=O)c2cccc(F)c2)CC3)c1, OC[C@@H]1O[C@@H](n2cnc3c(NC4CCCC4)ncnc32)[C@H](O)[C@H]1O, CCOC(=O)c1[nH]c(C(=O)O)c(CCC(=O)OC)c1C, Nc1ncnc2c1nc(Br)n2[C@H]1O[C@H]2COP(=O)(O)O[C@H]2[C@@H]1O, Cc1ccc(C(=O)N/N=C/c2sc(=O)n(Cc3cccc(C(=O)O)c3)c2Cl)cc1, c1ccc(C(c2ccccc2)N2CCCC3(CCNCC3)C2)cc1, OC[C@H]1O[C@H](n2cnc3c(NC4CCCC4)nc(Cl)nc32)[C@@H](O)[C@@H]1O, C=CCNC(=S)N/N=C/c1ccc(OCc2ccccc2)cc1, Cc1cccc(NC2=NC(=S)N(c3ccc(C(=O)O)cc3)C23CCCCC3)c1, CC(=O)c1c(C)nc(-c2ccccc2)n1O, CN1CCN(c2ncc3nc(-c4ccc(Cl)cc4)c(=O)n(Cc4ccc(F)cc4)c3n2)CC1, COc1ccccc1-c1nc(N2CCOCC2)c2ccccc2n1, C[N+](C)(C)CCC(=O)c1cccc2ccccc12, Cc1c(N(C)C)c(=O)n(-c2ccccc2)n1C, CC(=O)NC1=NC(=O)C(C)S1 (stereo not drawn), Cc1c(NC(=O)CN2CCN(c3ccccc3)CC2)c(=O)n(-c2ccccc2)n1C

AC50, active:
Cc1ccc(S(=O)(=O)N(CC(=O)NCCC2=CCCCC2)Cc2ccccc2F)cc1 4.47 µM, Cc1cccc(CNc2nc(-c3cccnc3)nc3ccccc23)c1 10 µM, CCCSC1=C(C#N)C(c2cccnc2)C(C(=O)OCC)=C(c2ccccc2)N1 (stereo not drawn) 14.1 µM, Cc1cc(SCC(=O)c2cccs2)nc2c(C)cccc12 3.16 µM, CCOc1cc(/C=C2/C(=O)N(c3ccccc3)N=C2C)ccc1OC(=O)c1ccco1 14.1 µM, N#Cc1cccc(-c2cncnc2NCc2ccccc2)c1 7.94 µM, CSc1nc(NC2CCCC2)c([N+](=O)[O-])c(NC2CCCC2)n1 5.01 µM, CC12CCC(C(=O)Nc3cccc4ccccc34)(C1Br)C2(C)C (stereo not drawn) 8.91 µM, C=CC[n+]1c(-c2ccc(C)cc2)csc1NNC(=O)Nc1ccccc1 5.01 µM, CCOc1c(Cl)cc(C(=O)Nc2ccccc2-c2ccccc2)cc1Cl 2.51 µM, COc1ccc(CCC(C)Nc2cccc(F)c2)cc1 (stereo not drawn) 0.891 µM, O=C(c1cc(Br)ccc1O)c1cc(Br)ccc1O 0.2 µM, CN(Cc1ccccc1)Cn1ccnc1 2 µM, CC(C)Nc1nc(Oc2ccc(Cl)cc2)cc(C(F)(F)F)n1 10 µM, Cn1nc(C(F)(F)F)c(/C=N/OC(=O)c2ccccc2Cl)c1SCc1ccc(Cl)cc1 0.355 µM, O=c1cnc2cnc(Oc3ccccc3)nc2n1Cc1ccc(F)cc1 2.51 µM, COc1ccc2[nH]cc(CCNc3ncncc3-c3ccccc3CN(C)C)c2c1 10 µM, CC(=O)N(/N=C1\Sc2ccccc2C1=O)c1ccccc1 3.16 µM, Cc1ccc(-c2csc(N/N=C/c3ccco3)n2)cc1 7.94 µM, COc1ccccc1-c1ccc2ncnc(N(C)C)c2c1 0.501 µM, COc1ccc(Oc2ncc3nc(CCc4ccccc4)c(=O)n(C)c3n2)cc1 10 µM, Cc1ccc(-c2cccc(OC(=O)c3ccccc3F)c2)cc1 2.51 µM, Cc1ccc(NC(=S)NC(=O)c2c(-c3ccccc3Cl)noc2C)cc1 2 µM, Cc1cc2nc(SCCOC(=O)Nc3ccc(Cl)cc3)nc(C)c2cc1C 0.794 µM, Cc1cccc(CNc2ncncc2-c2ccccc2Cl)c1 1 µM, c1ccc(C2OCC3(CO2)COC(c2ccccc2)OC3)cc1 (stereo not drawn) 2.51 µM, CCCC1c2c(ccc3ccccc23)Oc2ccc3ccccc3c21 0.631 µM, O=S(=O)(NCc1cccnc1)c1ccc(Cl)nc1 31.6 µM, O=[N+]([O-])c1ccc(CS(=O)Cc2ccccc2)cc1 (stereo not drawn) 1.26 µM, CCN(CC)S(=O)(=O)c1ccc(C(=O)NC2=C(C(=O)OC)SCC2)cc1 8.91 µM, CCC(=O)OCc1c(C(F)(F)F)nn(C)c1Sc1ccc(F)cc1 1.41 µM, CSCC[C@H](NC(=O)c1nn(C)c(=O)c2ccccc12)c1nc2ccccc2[nH]1 14.1 µM, COC(=O)[C@@H]1CC[C@H](C)[C@@H](c2ccc(C)cc2)N1C(=O)c1ccc(/C=N\O[C@@H](C)c2cn([C@H](CO)Cc3ccccc3)nn2)cc1 3.98 µM, COC(=O)c1cnn(C(=O)c2ccccc2Br)c1N 8.91 µM, Cc1cccc(CNc2ccnc(-c3cccnc3)n2)c1 2.51 µM, c1ccc(CNc2ccnc(-c3cccnc3)n2)cc1 2.51 µM, Cc1ccc(-n2c(C)cc(C(=S)N3CCOCC3)c2C)cc1C 0.891 µM, CSc1nnc(-c2sccc2OCc2ccccc2)n1C 17.8 µM, c1ccc(-c2nc(CSc3n[nH]c(-c4cccs4)n3)cs2)cc1 1.12 µM, Cn1c(N)c(C(=O)CSc2ccc3c(c2)OCCO3)c(=O)n(C)c1=O 5.62 µM, CCOC(=O)C(/C(N)=N/C(=O)Nc1ccccc1)=C(\C)O 17.8 µM, CCOc1ccc(C(F)(F)F)cc1NC(C)=O 28.2 µM, CC1CCN(S(=O)(=O)c2ccc3c(c2)C(=NO)c2cc(S(=O)(=O)N4CCC(C)CC4)ccc2-3)CC1 4.47 µM, COc1ccccc1CN1C(=O)c2ccncc2C1=O 14.1 µM

activity, negative = inhibition, inactive:
O=C(O)CCCSc1ccccc1 31.6% [at 11.4 µM], COc1nc(C)nc(Cl)c1NC1=NCCN1 -32% [at 25.6 µM], C[C@@]1(CCOCc2ccccc2)NC(=O)NC1=O 0.432% [at 11.4 µM], COc1cccc([C@H](O)Cn2cc(-c3ccc(CON=C(C)C)cc3)nn2)c1 6.04% [at 11.4 µM], CCC(=O)O[C@@]1(C(=O)CCl)[C@@H](C)C[C@@H]2[C@H]3CCC4=CC(=O)C=C[C@@]4(C)[C@]3(F)[C@@H](O)C[C@@]21C -27.9% [at 25.6 µM], C[C@@H]1/C=C\CC(=O)OC[C@H](C)C(=O)N2CCC[C@@H]2C(=O)OC1 72.6% [at 11.4 µM], CC(=O)Nc1ccc2c(c1)/C(=C/c1ccc([N+](C)(C)C)cc1)c1ccccc1-2 -19.5% [at 11.4 µM], Cc1cc(C)c2nc3c(c([C@H](O)[C@@H]4CCCCN4)c2c1)CC/C3=C/c1ccc(Cl)cc1 -6.83% [at 11.4 µM], CCN1C(=O)[C@H]2[C@H]3[C@H](O)[C@H](O)C/C(=N/O[C@@H]4O[C@@H](COC(C)=O)[C@@H](OC(C)=O)[C@@H](OC(C)=O)[C@H]4OC(C)=O)[C@@H]3CC[C@@H]2C1=O 13.6% [at 11.4 µM], COC(=O)[C@@H]1[C@@H]2C[C@H]3c4[nH]c5ccccc5c4CCN3C[C@@H]2CC[C@@H]1OS(=O)(=O)O -2.78% [at 11.4 µM], CCOC(=O)CCN1C(=O)[C@H]2[C@H]3[C@H](O)[C@H](O)C/C(=N/OC/C=C(\C)CCC=C(C)C)[C@H]3CC[C@@H]2C1=O 12.1% [at 11.4 µM], Nc1nc(SCC(=O)O)[nH]c(=O)c1N 25.5% [at 11.4 µM], CC1(C)O[C@@H]2O[C@H]([C@H](O)CO/N=C3/[C@H]4O[C@@H]4[C@@H](O)[C@H]4[C@H]3CCn3c(=O)n(-c5ccccc5)c(=O)n34)[C@@H](O)[C@@H]2O1 -36.7% [at 11.4 µM], NS(=O)(=O)c1ccc(NCc2nc3ccccc3[nH]2)cc1 39.2% [at 11.4 µM], CCOC(=S)SCC(=O)O 38.2% [at 11.4 µM]
